Counter-ions that a name gives are not always drawn. ± gives the standard deviation of the averaged measurements.

The subject of the first assay is E. coli TESEC Mtb DapB. The assay is described as follows: growth (OD600 after 10 h); higher = more growth (less inhibition). To be noted: arabinose induction (level): High; compound 0.1 mM; raw OD600 reference: median of DMSO wells […], cell-free background 0.041. Here is the method:
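TESEC E. coli strains in which the native enzyme is deleted and replaced by arabinose-inducible Mtb Asd, DapB, CysH or TrpD, each grown in its selective medium. Strains were screened against the Prestwick library at 0.1 mM and 1% DMSO in 384-well format at low and high arabinose induction. Growth is read as OD600 after 10 h in triplicate.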
`CC(NCCC(c1ccccc1)c1ccccc1)c1ccccc1` (stereo not given) [Fendiline hydrochloride] registered a growth of 0.0461 ± 0.00056.
Still for that read-out and setting: then `CN(C)CCOC(c1ccc(Cl)cc1)c1ccccn1` (stereo not given) [Carbinoxamine maleate salt], with 0.193 ± 0.01.
Same read-out and setting: the same measure for `CCC(=O)OCC(=O)[C@@]1(OC(=O)CC)[C@@H](C)C[C@H]2[C@@H]3CCC4=CC(=O)C=C[C@]4(C)[C@@]3(Cl)[C@@H](O)C[C@@]21C` [Beclomethasone dipropionate]: 0.22 ± 0.0053; for `Cc1ccccc1OCC(O)CO` (stereo not given) [Mephenesin]: 0.197 ± 0.0078.
`C[C@]12CC[C@@H]3c4ccc(O)cc4CC[C@H]3[C@@H]1CCC2=O` [Estrone] displayed a growth of 0.208 ± 0.026.
As to `Cc1cc2c(cc1S(N)(=O)=O)S(=O)(=O)CCC2` [Meticrane], the growth is 0.186 ± 0.0019.
Still for that read-out and setting: the same measure for `Nc1nc(=O)c2nc(CNc3ccc(C(=O)N[C@@H](CCC(=O)O)C(=O)O)cc3)cnc2[nH]1` [Folic acid]: 0.211 ± 0.019; for `CNCCc1ccccn1` [Betahistine mesylate]: 0.217 ± 0.025; for `CN/C(=N\CCSCc1nc[nH]c1C)NC#N` [Cimetidine]: 0.181 ± 0.012.
Still for that read-out and setting: the same measure for `O=C(NCC1CCCCN1)c1cc(OCC(F)(F)F)ccc1OCC(F)(F)F` (stereo not given) [Flecainide acetate]: 0.178 ± 0.016; for `COc1ccc(CN(CCN(C)C)c2ccccn2)cc1` [Pyrilamine maleate]: 0.188 ± 0.017; for `CCN(CC)CCNc1ccc(CO)c2sc3ccccc3c(=O)c12` [Hycanthone]: 0.21 ± 0.027.
Turning to `Cc1cccc(C)c1NC(=O)C1CCCCN1C` (stereo not given) [Mepivacaine hydrochloride], the growth was found to be 0.203 ± 0.013.
Same read-out and setting: then `OCCN1CCN(CC/C=C2/c3ccccc3Sc3ccc(Cl)cc32)CC1` [Zuclopenthixol dihydrochloride], with 0.179 ± 0.029; and `CCN(CC)CCOC(=O)C1(C2CCCCC2)CCCCC1` [Dicyclomine hydrochloride], with 0.144 ± 0.0069; and `OC(CCCN1CCCCC1)(c1ccccc1)c1ccccc1` [Diphenidol hydrochloride], with 0.182 ± 0.018.
`CC(C)c1ccc2oc3nc(N)c(C(=O)O)cc3c(=O)c2c1` [Amlexanox] displayed a growth of 0.197 ± 0.0066.
`COC(=O)C1=C(C)NC(C)=C(C(=O)OC2CCCN(Cc3ccccc3)C2)C1c1cccc([N+](=O)[O-])c1` (stereo not given) [Benidipine hydrochloride] displayed a growth of 0.17 ± 0.022.
Compound `CCN(Cc1ccncc1)C(=O)C(CO)c1ccccc1` (stereo not given) [Tropicamide] yielded a growth of 0.19 ± 0.0057.
On the same count and under the same terms, the same measure for `CCCCNc1ccc(C(=O)OCCOCCOCCOCCOCCOCCOCCOCCOCCOC)cc1` [Benzonatate]: 0.17 ± 0.017.

Still in this assay, the particulars now being: arabinose induction (level): Low; compound 0.1 mM; raw OD600 reference: median of DMSO wells 0.227, cell-free background 0.041.
The compound `CC(NCCC(c1ccccc1)c1ccccc1)c1ccccc1` (stereo not given) [Fendiline hydrochloride] showed a growth of 0.0491 ± 0.0046.
On the same count and under the same terms, then `CN(C)CCOC(c1ccc(Cl)cc1)c1ccccn1` (stereo not given) [Carbinoxamine maleate salt], with 0.23 ± 0.016.
Same read-out and setting: then `CCC(=O)OCC(=O)[C@@]1(OC(=O)CC)[C@@H](C)C[C@H]2[C@@H]3CCC4=CC(=O)C=C[C@]4(C)[C@@]3(Cl)[C@@H](O)C[C@@]21C` [Beclomethasone dipropionate], with 0.248 ± 0.035.
On the same count and under the same terms, the same measure for `Cc1ccccc1OCC(O)CO` (stereo not given) [Mephenesin]: 0.239 ± 0.02; for `C[C@]12CC[C@@H]3c4ccc(O)cc4CC[C@H]3[C@@H]1CCC2=O` [Estrone]: 0.201 ± 0.022.
`Cc1cc2c(cc1S(N)(=O)=O)S(=O)(=O)CCC2` [Meticrane]: the growth turned out to be 0.281 ± 0.079.
Same read-out and setting: then `Nc1nc(=O)c2nc(CNc3ccc(C(=O)N[C@@H](CCC(=O)O)C(=O)O)cc3)cnc2[nH]1` [Folic acid], with 0.239 ± 0.013; and `CNCCc1ccccn1` [Betahistine mesylate], with 0.25 ± 0.017; and `CN/C(=N\CCSCc1nc[nH]c1C)NC#N` [Cimetidine], with 0.206 ± 0.025.
Same read-out and setting: the same measure for `O=C(NCC1CCCCN1)c1cc(OCC(F)(F)F)ccc1OCC(F)(F)F` (stereo not given) [Flecainide acetate]: 0.213 ± 0.019.
On the same count and under the same terms, the same measure for `COc1ccc(CN(CCN(C)C)c2ccccn2)cc1` [Pyrilamine maleate]: 0.211 ± 0.029; for `CCN(CC)CCNc1ccc(CO)c2sc3ccccc3c(=O)c12` [Hycanthone]: 0.163 ± 0.01; for `Cc1cccc(C)c1NC(=O)C1CCCCN1C` (stereo not given) [Mepivacaine hydrochloride]: 0.216 ± 0.024.
With `OCCN1CCN(CC/C=C2/c3ccccc3Sc3ccc(Cl)cc32)CC1` [Zuclopenthixol dihydrochloride], the growth turned out to be 0.186 ± 0.038.
In turn, `CCN(CC)CCOC(=O)C1(C2CCCCC2)CCCCC1` [Dicyclomine hydrochloride] returned a growth of 0.183 ± 0.041.
Compound `OC(CCCN1CCCCC1)(c1ccccc1)c1ccccc1` [Diphenidol hydrochloride] returned a growth of 0.221 ± 0.054.
`CC(C)c1ccc2oc3nc(N)c(C(=O)O)cc3c(=O)c2c1` [Amlexanox] gave a growth of 0.206 ± 0.036.
Same read-out and setting: then `COC(=O)C1=C(C)NC(C)=C(C(=O)OC2CCCN(Cc3ccccc3)C2)C1c1cccc([N+](=O)[O-])c1` (stereo not given) [Benidipine hydrochloride], with 0.192 ± 0.016; and `CCN(Cc1ccncc1)C(=O)C(CO)c1ccccc1` (stereo not given) [Tropicamide], with 0.249 ± 0.054.
Same read-out and setting: then `CCCCNc1ccc(C(=O)OCCOCCOCCOCCOCCOCCOCCOCCOCCOC)cc1` [Benzonatate], with 0.206 ± 0.036.

(Values after the supplement of paper PMC9262897, “Low-cost anti-mycobacterial drug discovery using engineered E. coli” (Nature Communications, 2022).)
